Test results as given in the supplement of paper PMC10127200.
Counter-ions that a name gives are not always drawn.

How the values were obtained:
Test in all cases: Euclidean distance of Cell Painting phenotypic profile (signed KS, 77 features) to DMSO centroid (dimensionless distance); 5 or 10 uM (library dependent); higher = stronger phenotypic change vs DMSO (phenoactivity)
Settings in all cases: 48 h
786-O = tested on: 786-O
Outline: (§1)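 Phenoactivity is defined as the Euclidean distance from a compound profile to the median vehicle profile. Each profile comprised 77 Harmony features, scored as signed Kolmogorov-Smirnov statistics versus same-plate vehicle wells, then plate-position corrected, correlation-weighted and replicate-averaged at the top dose. Five cancer lines and one healthy fibroblast line were exposed to library compounds for 48 h at 10 or 5 uM (0.1% DMSO final).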

A549 = tested on: A549
Outline: as §1

DU145 = tested on: DU145
Outline: as §1

FB = tested on: FB
Outline: as §1

HEPG2 = tested on: HEPG2
Outline: as §1

OVCAR4 = tested on: OVCAR4
Outline: as §1

Row | SMILES | Euclidean distance (786-O) | Euclidean distance (A549) | Euclidean distance (DU145) | Euclidean distance (FB) | Euclidean distance (HEPG2) | Euclidean distance (OVCAR4)
1 | Cc1ccc2c(Cl)cc(Cl)c(O)c2n1 [Chlorquinaldol] | 2.59 | 2.3 | 1.54 | 2.53 | 2.09 | 2.94
2 | C[C@@H]1CCO[C@H]2Cn3cc(C(=O)NCc4ccc(F)cc4F)c(=O)c(O)c3C(=O)N12 | 1.38 | 1.81 | 1.15 | 1 | 1.37 | 1.79
3 | CC1(C)S[C@@H]2[C@H](NC(=O)Cc3ccccc3)C(=O)N2[C@H]1C(=O)O.CCN(CC)CCOC(=O)c1ccc(N)cc1 [Penicillin G Procaine] | 0.821 | 0.676 | 0.97 | 1.38 | 0.466 | 1.24
4 | O=C1C(CC[S+]([O-])c2ccccc2)C(=O)N(c2ccccc2)N1c1ccccc1 (racemic) [(+/-)-Sulfinpyrazone] | 1.01 | 1.79 | 1.38 | 1.22 | 0.755 | 0.993
5 | CCc1ccc(/C=C2/SC(=S)NC2=O)cc1 | 0.453 | 0.809 | 1.03 | 1.15 | 0.771 | 0.723
6 | Oc1nc(-c2ccc(C(F)(F)F)cc2)nc2c1CSCC2 | 0.915 | 1.5 | 1.11 | 0.913 | 0.766 | 1.15
7 | CC(C)N(CCCCOCC(=O)NS(C)(=O)=O)c1cnc(-c2ccccc2)c(-c2ccccc2)n1 [Selexipag] | 0.931 | 1.04 | 0.729 | 1.31 | 0.663 | 1.65
8 | CC1(C)S[C@@H]2[C@H](NC(=O)[C@H](N)c3ccc(O)cc3)C(=O)N2[C@H]1C(=O)O [Amoxicillin Sodium] | 1.03 | 1.17 | 1.56 | 1.06 | 1.08 | 1.78
9 | CC(C)(C)OC(=O)N[C@H]1CCCCC/C=C\[C@@H]2C[C@@]2(C(=O)NS(=O)(=O)C2CC2)NC(=O)[C@@H]2C[C@@H](OC(=O)N3Cc4cccc(F)c4C3)CN2C1=O [Danoprevir (ITMN-191)] | 1.4 | 0.94 | 1.41 | 1.19 | 2.24 | 1.69
10 | CC(=O)OCC(=O)[C@H]1CC[C@H]2[C@@H]3CCC4=CC(=O)CC[C@]4(C)[C@H]3CC[C@]12C [Deoxycorticosterone acetate] | 0.997 | 0.852 | 0.854 | 1.02 | 0.569 | 1.51
11 | COc1ccc(-c2cc(=O)c3c(O)cc(O)cc3o2)cc1O [Diosmetin] | 2.12 | 1.03 | 0.892 | 1.37 | 1.25 | 1.26
12 | COCCCOc1ccnc(C[S+]([O-])c2nc3ccccc3[nH]2)c1C (stereo not drawn) [Rabeprazole] | 1.5 | 0.662 | 0.942 | 1.03 | 1.49 | 0.928
13 | O=C(O)Cn1nnc(-c2cc(N3CCC(Oc4cc(F)ccc4Br)CC3)no2)n1 | 0.964 | 1.38 | 0.83 | 0.907 | 2.08 | 0.751
14 | Cn1ncnc1[C@H]1c2n[nH]c(=O)c3cc(F)cc(c23)N[C@@H]1c1ccc(F)cc1 | 1.03 | 1.17 | 0.939 | 1.27 | 1.56 | 0.901
15 | O=C(c1ccc(OCCCc2c[nH]cn2)cc1)C1CC1 [Ciproxifan] | 1.15 | 1.15 | 1.03 | 0.829 | 0.908 | 1.15
16 | C=C[C@@]1(C)CC(=O)[C@]2(O)[C@@]3(C)[C@@H](O)CCC(C)(C)[C@@H]3[C@H](O)[C@H](OC(C)=O)[C@@]2(C)O1 [Forskolin] | 1.79 | 1.04 | 1.39 | 1.18 | 1.34 | 1.23
17 | C[C@@H]1C[C@H]2[C@@H]3C[C@H](F)C4=CC(=O)C=C[C@]4(C)[C@@]3(F)[C@@H](O)C[C@]2(C)[C@@]1(OC(=O)c1ccco1)C(=O)SCF [fluticasone furoate] | 2.17 | 2.7 | 2.56 | 2.29 | 1.53 | 1.72
18 | CC(C)N1CCN(Cc2cnc(-c3cc(-c4cccc5[nH]ccc45)cc4[nH]ncc34)o2)CC1 | 3.29 | 3.89 | 3.41 | 3.33 | 3.14 | 3.89
19 | NC(=O)N1c2ccccc2C=Cc2ccccc21 [Carbamazepine] | 1.69 | 0.483 | 1.26 | 0.984 | 1.28 | 1.59
20 | CN(C)C(=O)N[C@H]1CC[C@H](CCN2CCN(c3cccc(Cl)c3Cl)CC2)CC1 [Cariprazine HCl] | 1.25 | 1.41 | 1.47 | 1.58 | 1.63 | 0.982
21 | C[C@]1(COc2ccc(N3CCC(Oc4ccc(OC(F)(F)F)cc4)CC3)cc2)Cn2cc([N+](=O)[O-])nc2O1 [Delamanid] | 0.922 | 1.11 | 0.888 | 0.823 | 0.492 | 0.969
22 | CCc1cc(C(N)=S)ccn1 [Ethionamide] | 1.19 | 0.608 | 1.03 | 0.853 | 2.13 | 1.4
23 | CC(C)CN(C[C@@H](O)[C@H](Cc1ccccc1)NC(=O)O[C@H]1CO[C@H]2OCC[C@H]21)S(=O)(=O)c1ccc(N)cc1 [Darunavir Ethanolate] | 0.575 | 0.867 | 1.31 | 0.84 | 0.355 | 0.797
24 | C=CC(=O)Nc1cccc(Nc2nc(Nc3ccc(Oc4ccnc(C(=O)NC)c4)cc3)ncc2F)c1 | 1.82 | 1.47 | 1.48 | 2.2 | 2.3 | 1.63

Row | SMILES | Euclidean distance (786-O) | Euclidean distance (A549) | Euclidean distance (DU145) | Euclidean distance (FB) | Euclidean distance (HEPG2) | Euclidean distance (OVCAR4)
25 | Cc1nccn1CC1CCc2c(c3ccccc3n2C)C1=O (stereo not drawn) [Ondansetron HCl] | 1.31 | 1.62 | 1.01 | 1.16 | 0.865 | 0.943
26 | O=c1cc(N2CCOCC2)oc2c(-c3ccccc3)cccc12 | 1.73 | 1.09 | 1.16 | 1.79 | 1.66 | 2.16
27 | Nc1ccn([C@@H]2O[C@H](CO)[C@@H](O)C2(F)F)c(=O)n1 [Gemcitabine] | 2.58 | 2.74 | 3.26 | 2.91 | 2.74 | 2.98
28 | CS(=O)(=O)CCC#N [Dapansutrile (OLT1177)] | 0.937 | 0.857 | 2.91 | 0.633 | 0.92 | 1.45
29 | O=c1cc(-c2ccccc2)oc2cc(O)c(O)c(O)c12 [Baicalein] | 1.38 | 1.65 | 1.25 | 2.7 | 0.918 | 1.08
30 | COC(=O)N[C@H](C(=O)N1CCC[C@H]1c1nc(-c2ccc3c(c2)O[C@@H](c2ccccc2)n2c-3cc3cc(-c4c[nH]c([C@@H]5CCCN5C(=O)[C@@H](NC(=O)OC)C(C)C)n4)ccc32)c[nH]1)C(C)C [Elbasvir] | 2.17 | 1.94 | 1.26 | 1.97 | 1.04 | 1.58
31 | Cc1ccc(Sc2cncc3sc(C(N)=O)cc23)cc1 | 1.1 | 1.05 | 0.78 | 1.61 | 1.24 | 0.995
32 | Cn1cnc(N)c2ncnc1-2 [3-Methyladenine] | 1.21 | 1.11 | 1.58 | 1.28 | 1.37 | 0.677
33 | O=C(O)c1ccccn1 [Picolinic acid (PCL 016)] | 0.642 | 0.409 | 2.15 | 0.847 | 0.761 | 0.799
34 | Oc1c(Br)cc(Br)c2cccnc12 [Broxyquinoline] | 0.96 | 0.988 | 1.01 | 1.03 | 0.735 | 0.981
35 | O=C(O)c1cc(=O)c2ccccc2o1 [Chromocarb] | 1.02 | 0.437 | 0.751 | 1.04 | 0.887 | 0.727
36 | Cc1nnc(C(C)C)n1C1C[C@H]2CC[C@@H](C1)N2CC[C@H](NC(=O)C1CCC(F)(F)CC1)c1ccccc1 (stereo in doubt) [Maraviroc] | 1.35 | 0.711 | 1.04 | 1.1 | 0.487 | 1.71
37 | C[C@]12CCC(=O)C=C1CC[C@@H]1[C@@H]2C(=O)C[C@@]2(C)[C@H]1CC[C@]2(O)C(=O)CO [Cortisone] | 1.73 | 0.941 | 1.11 | 1.27 | 0.411 | 1
38 | NCC(=O)Nc1ccc(-n2nc(C(F)(F)F)cc2-c2ccc3c(ccc4ccccc43)c2)cc1 | 1.57 | 1.4 | 0.783 | 1.33 | 1.34 | 1.38
39 | O=C1NC(=O)/C(=C/c2ccc3c(c2)OC(F)(F)O3)S1 | 1.35 | 1.7 | 1.51 | 1.44 | 1.13 | 0.892
40 | COc1cc(CNC(=O)CCCC/C=C\C(C)C)ccc1O [Zucapsaicin] | 0.772 | 0.503 | 0.672 | 0.743 | 0.98 | 1.01
41 | O=C(NCc1c(F)cc(F)cc1F)c1cn2c(c(O)c1=O)C(=O)N1[C@H]3CC[C@H](C3)O[C@@H]1C2 [Bictegravir] | 1.77 | 3.73 | 2.63 | 2.16 | 1.04 | 2.99
42 | Nc1ccc(/N=N/c2ccccc2)c(N)n1 [Phenazopyridine HCl] | 1.22 | 0.654 | 0.961 | 1.04 | 1.07 | 0.739
43 | N#CC1(c2ccc(NC(=O)c3cccnc3NCc3ccncc3)cc2)CCCC1 [Apatinib] | 0.955 | 1.12 | 0.92 | 2.3 | 1.34 | 0.799
44 | CC(C)COc1ccc(CNC(=O)N(Cc2ccc(F)cc2)C2CCN(C)CC2)cc1 [Pimavanserin] | 4.02 | 4.29 | 3 | 5.4 | 5.24 | 3.47
45 | Cc1cc(C)cc(NC(=O)Cc2ccc(OC(C)(C)C(=O)O)cc2)c1 [Efaproxiral Sodium] | 1.04 | 0.727 | 0.774 | 0.966 | 0.587 | 0.981
46 | CN1CCN(C2=Nc3ccccc3Oc3ccc(Cl)cc32)CC1 [Loxapine Succinate] | 0.937 | 0.901 | 1.33 | 0.885 | 0.582 | 0.838
47 | O=C(Nc1nc2cccc(-c3ccc(CN4CCS(=O)(=O)CC4)cc3)n2n1)C1CC1 [Filgotinib (GLPG0634)] | 0.844 | 0.922 | 1.29 | 1.45 | 2.21 | 1.22
48 | OC[C@H]1O[C@H](O[C@H]2O[C@H](CO)[C@@H](O)[C@H](O)[C@H]2O)[C@H](O)[C@@H](O)[C@@H]1O [D-(+)-Trehalose dihydrate] | 0.894 | 1.33 | 1.15 | 1.04 | 0.672 | 1.09
